The text below walks through data of PubChem BioAssay (Tox21).

Assay [1] is described as follows: qHTS assay to identify small molecule agonists of the androgen receptor (AR) signaling pathway in the presence of an antagonist - cell viability counter screen (AID 1259379). Note: nearly all actives have a fitted effect of over 25% in size. Note: potency is the fitted concentration of half-maximal effect. The gist of the method: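 Each compound was tested at 15 concentrations on MDA-kb2 cells in the presence of 3.0uM nilutamide. Viability was measured by CellTiter-Fluor fluorescence after a 16 hr incubation at 37C in a CO2-free atmosphere.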

Assay [2] can be described thus: qHTS assay to identify small molecule agonists of the estrogen receptor beta (ER-beta) signaling pathway - cell viability counter screen (AID 1259380). Note: nearly all actives have a fitted effect of over 30% in size. Note: potency is the fitted concentration of half-maximal effect. The gist of the method:
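Compounds dissolved in DMSO were pin-transferred onto ER-beta-UAS-bla HEK293T cells that had settled 6 hr, and exposure ran 16 hr at 37C. Following the reporter read, CellTiter-Glo luminescence after 30 min at room temperature indicated cytotoxicity.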

The nature of assay [3]: qHTS assay to identify small molecule agonists or antagonists of the thyroid stimulating hormone receptor (TSHR) signaling pathway - wild type cell line counter screen (AID 1259384; calls by dose curve). The gist of the method: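 Wild-type HEK293 cells were plated 18 h at 37 C/5% CO2, pin-dosed with compound plus Ro20-1724 medium, held 30 min at room temperature, then given cAMP-d2 and anti-cAMP-cryptate; fluorescence was read after 1 h. Fifteen concentrations, triplicate.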

The target in assay [4] is Thyrotropin receptor (Homo sapiens) (UniProt P16473). Nature of the assay: qHTS assay to identify small molecule antagonists of the thyroid stimulating hormone receptor (TSHR) signaling pathway (AID 1259385; calls by dose curve; note: nearly all actives have a fitted effect of over 20% in size). The procedure, abridged:
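TSHR-HEK293 cells were plated and held 18 h at 37C/5% CO2, then given compound plus Ro20-1724 and stimulated with TSH at 1.5 ng/mL final. After 30 min at room temperature, cAMP was detected with cAMP-d2/anti-cAMP-cryptate (1 h) by fluorescence.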
(In qHTS, concentration-response curves come from the screen itself.)

A short description of assay [5]: qHTS assay to identify small molecule agonists of the estrogen receptor alpha (ER-alpha) signaling pathway in the presence of an antagonist - cell viability counter screen (AID 1259386).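 Note: cells exposed to compounds for 22 h at 37 °C before the viability read; nearly all actives have a fitted effect of over 30% in size.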 Note: potency is the fitted concentration of half-maximal effect. The procedure, abridged: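 Using estrogen-depleted VM7Luc4E2 cells, the 15-concentration compound series was applied together with 10.0nM ICI-182,780 and incubated 22hr at 37C/5% CO2. Cell viability was then scored by CellTiter-Fluor.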

For assay [6], the target named is Progesterone receptor (Homo sapiens) (UniProt P06401). As to the kind of experiment: qHTS assay to identify small molecule agonists of the progesterone receptor (PR) signaling pathway (AID 1346784; calls by dose curve; note: nearly all actives have a fitted effect of over 30% in size). The procedure, abridged: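 Fluorescence from LiveBLAzer B/G FRET substrate cleavage (2 hr, RT) reported PR activation in PR-UAS-bla HEK 293T cells treated 16 hr at 37C/5% CO2 with compounds; medium contained 2% charcoal-stripped FBS.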
Sequence of Progesterone receptor (Homo sapiens) (P06401 whole entry, looked up): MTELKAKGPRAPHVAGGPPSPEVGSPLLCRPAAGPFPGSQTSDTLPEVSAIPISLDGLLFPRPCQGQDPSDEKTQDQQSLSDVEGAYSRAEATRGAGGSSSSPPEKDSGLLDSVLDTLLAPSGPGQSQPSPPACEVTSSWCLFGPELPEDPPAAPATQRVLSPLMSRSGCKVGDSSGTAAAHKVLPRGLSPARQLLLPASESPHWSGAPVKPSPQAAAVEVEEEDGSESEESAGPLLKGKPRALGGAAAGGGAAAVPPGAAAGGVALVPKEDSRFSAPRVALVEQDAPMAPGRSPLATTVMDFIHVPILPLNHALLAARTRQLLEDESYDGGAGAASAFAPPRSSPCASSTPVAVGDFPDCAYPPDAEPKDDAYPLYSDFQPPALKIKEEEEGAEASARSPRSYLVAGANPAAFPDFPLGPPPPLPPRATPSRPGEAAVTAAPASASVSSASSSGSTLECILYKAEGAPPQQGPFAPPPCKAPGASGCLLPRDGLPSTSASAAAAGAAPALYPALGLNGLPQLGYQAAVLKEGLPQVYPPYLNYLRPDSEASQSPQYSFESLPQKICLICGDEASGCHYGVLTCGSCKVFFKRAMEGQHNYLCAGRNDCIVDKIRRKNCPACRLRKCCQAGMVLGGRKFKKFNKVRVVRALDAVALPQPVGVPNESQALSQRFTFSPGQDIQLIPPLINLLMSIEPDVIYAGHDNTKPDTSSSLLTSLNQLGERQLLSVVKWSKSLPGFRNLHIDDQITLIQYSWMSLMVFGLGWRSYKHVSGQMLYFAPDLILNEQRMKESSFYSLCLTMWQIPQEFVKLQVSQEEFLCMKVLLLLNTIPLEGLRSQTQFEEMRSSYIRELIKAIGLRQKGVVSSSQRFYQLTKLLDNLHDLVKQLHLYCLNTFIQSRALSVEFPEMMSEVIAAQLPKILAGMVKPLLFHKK

A short description of assay [7]: qHTS assay to identify small molecule antagonists of the progesterone receptor (PR) signaling pathway - cell viability counter screen (AID 1346798). Note: nearly all actives have a fitted effect of over 50% in size. Note: potency is the fitted concentration of half-maximal effect. The gist of the method:
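CellTiter-Glo luminescence; PR-UAS-bla HEK293T, 3,000 cells/well; compound + R5020, 16 hr, 37C/5% CO2; 30 min RT before read.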

Assay [8] is described as follows: qHTS assay to identify small molecule antagonists of the TGF-beta/Smad signaling pathway - cell viability counter screen (AID 1346824). Note: nearly all actives have a fitted effect of over 50% in size. Note: potency is the fitted concentration of half-maximal effect. The gist of the method:
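SBE-bla HEK 293T cells were plated overnight at 37 C, then given compounds in DMSO plus TGF-beta1 (added as 0.25 ng/mL solution) for 5 hr. After the bla read, CellTiter-Glo was added to the same wells and luminescence read after 30 min at room temperature.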

The nature of assay [9]: qHTS assay to identify small molecule agonists of the TGF-beta/Smad signaling pathway - cell viability counter screen (AID 1346829). Note: nearly all actives have a fitted effect of over 45% in size. Note: potency is the fitted concentration of half-maximal effect. The gist of the method: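 Here the cytotoxicity of library compounds is measured in SBE-bla HEK 293T cells treated for 5 hr, using CellTiter-Glo added to wells already read for the beta-lactamase reporter.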
Assay [10] can be described thus: qHTS assay to identify small molecule agonists of the TGF-beta/Smad signaling pathway (AID 1346859; active = well fitted activation curve with a large enough effect in the signal ratio in the repeat runs, not every such curve was filed as active; the % refers to the signal ratio; note: series mostly up to about 77 µM). The procedure, abridged:
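After overnight seeding, SBE-bla HEK 293T cells are dosed with compounds in DMSO and kept 5 hr at 37 C, 5% CO2. LiveBLAzer-type FRET substrate is then applied for 2 hr at room temperature.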

Assay [11] is described as follows: Caspase-3/7 induction in HepG2 cells by small molecules, qHTS assay (AID 1346978). Note: nearly all actives have a fitted effect of over 15% in size. The procedure, abridged: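 Wild-type HepG2 cells (2,000/well) were settled 5 h at 37 C, 5% CO2, then exposed to compounds in DMSO for 17 h. Caspase-3/7 activity was read by luminescence 30 min after adding Caspase-Glo 3/7 reagent at room temperature.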
For assay [12], the target named is Progesterone receptor (Homo sapiens) (UniProt P06401). Nature of the assay: qHTS assay to identify small molecule antagonists of the progesterone receptor (PR) signaling pathway (AID 1346795; active = well fitted inhibition curve with a large enough effect in the signal ratio in the repeat runs, not every such curve was filed as active; the % refers to the signal ratio; note: potency is the fitted concentration of half-maximal effect). The gist of the method: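 Fluorescence intensity measured 2 hr after adding beta-lactamase FRET substrate to PR-UAS-bla HEK293T cells that had been co-treated 16 hr with compound and 1 nM R5020 (final concentration) in 2% charcoal-stripped FBS.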

A short description of assay [13]: qHTS assay to identify small molecule agonists of the progesterone receptor (PR) signaling pathway - cell viability counter screen (AID 1346799; calls by dose curve; note: nearly all actives have a fitted effect of over 45% in size; note: potency is the fitted concentration of half-maximal effect). The procedure, abridged: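 In parallel with the beta-lactamase readout, cytotoxicity toward PR-UAS-bla HEK293T cells was measured by CellTiter-Glo luminescence following 16 hr compound incubation in 2% charcoal-stripped FBS medium.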

Assay [14] addresses Thyrotropin-releasing hormone receptor (Homo sapiens) (UniProt P34981). Nature of the assay: qHTS assay to identify small molecule antagonists of the thyrotropin-releasing hormone receptor (TRHR) signaling pathway (AID 1346877; active = well fitted inhibition curve with a large enough effect in the repeat runs, not every such curve was filed as active; note: series mostly up to about 51 µM). The gist of the method:
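Calcium signal in dye-loaded TRHR/HEK293 cells; compounds added 5 min before TRH (1 nM final); fluorescence monitored 3 min at 1 s steps.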

Assay [15] has the same target. Nature of the assay: qHTS assay to identify small molecule agonists of the thyrotropin-releasing hormone receptor (TRHR) signaling pathway (AID 1346891; calls by dose curve; note: potency is the fitted concentration of half-maximal effect;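 for activation: HEK293 cells expressing TRHR with calcium dye readout; series mostly up to about 58 µM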). The procedure, abridged:
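Compounds were tested as agonists at 15 concentrations, in triplicate, on TRHR-Hek293 cells; calcium-sensitive dye fluorescence was recorded for 3 min following addition.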

A short description of assay [16]: Human pregnane X receptor (PXR) small molecule agonists, qHTS cell viability counter screen (AID 1346977). Note: nearly all actives have a fitted effect of over 50% in size. Note: potency is the fitted concentration of half-maximal effect. The procedure, abridged:
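Viability counter screen: CellTiter-Fluor signal in PXR-Luc HepG2 cells, 24hr compound exposure, 37C, 5% CO2.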

In assay [17] the target is Androgen receptor (Homo sapiens) (UniProt P10275). As to the kind of experiment: qHTS assay to identify small molecule agonists of the androgen receptor (AR) signaling pathway in the presence of an antagonist (AID 1259381; calls by dose curve; note: nearly all actives have a fitted effect of over 15% in size). The procedure, abridged: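 Plated MDA-kb2 cells (3,000/well) were pre-incubated 5hr, given nilutamide (3.0uM final) or buffer, then dosed with compounds in DMSO at 15 concentrations. Luciferase activity was quantified by luminescence after 16hr at 37C.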
Sequence of Androgen receptor (Homo sapiens) (P10275 whole entry, looked up): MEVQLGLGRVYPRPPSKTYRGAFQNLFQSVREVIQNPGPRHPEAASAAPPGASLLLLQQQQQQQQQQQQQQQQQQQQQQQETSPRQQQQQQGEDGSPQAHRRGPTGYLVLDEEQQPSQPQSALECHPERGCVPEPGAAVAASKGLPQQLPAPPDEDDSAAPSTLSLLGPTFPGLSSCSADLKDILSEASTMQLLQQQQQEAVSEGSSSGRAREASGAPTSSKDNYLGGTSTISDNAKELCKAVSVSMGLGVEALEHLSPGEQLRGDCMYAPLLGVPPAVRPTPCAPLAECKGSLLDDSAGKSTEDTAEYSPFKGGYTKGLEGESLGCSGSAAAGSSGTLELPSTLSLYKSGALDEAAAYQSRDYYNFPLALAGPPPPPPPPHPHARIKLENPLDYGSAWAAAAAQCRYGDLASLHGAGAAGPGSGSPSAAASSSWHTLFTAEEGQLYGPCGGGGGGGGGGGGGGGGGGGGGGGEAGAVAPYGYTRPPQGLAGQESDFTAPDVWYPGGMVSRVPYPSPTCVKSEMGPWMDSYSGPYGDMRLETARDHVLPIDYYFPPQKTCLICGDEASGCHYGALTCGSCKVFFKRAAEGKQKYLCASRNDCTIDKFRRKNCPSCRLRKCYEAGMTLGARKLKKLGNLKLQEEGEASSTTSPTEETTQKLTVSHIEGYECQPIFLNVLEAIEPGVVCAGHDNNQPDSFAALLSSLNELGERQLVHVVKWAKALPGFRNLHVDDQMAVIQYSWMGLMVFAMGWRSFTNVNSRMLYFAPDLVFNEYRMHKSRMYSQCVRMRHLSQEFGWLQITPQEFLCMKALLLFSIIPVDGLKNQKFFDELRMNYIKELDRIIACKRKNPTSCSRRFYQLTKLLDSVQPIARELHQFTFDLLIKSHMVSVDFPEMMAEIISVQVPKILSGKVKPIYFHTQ

Assay [18] in a line: qHTS assay to identify small molecule antagonists of the estrogen receptor beta (ER-beta) signaling pathway - cell viability counter screen (AID 1259382). Note: nearly all actives have a fitted effect of over 55% in size. Note: potency is the fitted concentration of half-maximal effect. The gist of the method: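 CellTiter-Glo ATP luminescence measured after the LiveBLAzer read in the same wells; ER-beta-UAS-bla HEK293T cells, 16 hr compound treatment with 1nM 17-beta-estradiol agonist at 37C, 5% CO2.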
For assay [19], the target named is Estrogen receptor (Homo sapiens) (UniProt P03372). Nature of the assay: qHTS assay to identify small molecule agonists of the estrogen receptor alpha (ER-alpha) signaling pathway in the presence of an antagonist (AID 1259383; calls by dose curve; note: nearly all actives have a fitted effect of over 15% in size; note: potency is the fitted concentration of half-maximal effect; for activation: top concentration of the series differs between compounds). The procedure, abridged:
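Luminescent ERE-luciferase reporter, VM7Luc4E2 cells (endogenous ER-alpha); 10.0nM ICI-182,780 final; 15-point compound titration; 22hr at 37C; ONE-Glo, 30min RT.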

Several values for one entry are separate records, joined by “and”; a condition that tells them apart may be missing. Equal entries are not always repeated. Records with an inconclusive call do not appear. Some compounds were tested as several samples or in several runs, with calls that do not always agree. Activity calls are given as the source filed them. Unless noted, calls come from the whole dose curve; as a rule, active = well fitted curve in the direction sought with a large enough effect in the repeat runs; inconclusive = weak or mixed curves; inactive = no such curve, though single readings can be large; an effect the other way counts as inactive or inconclusive.
% is set by controls: 0 for no effect and ±100 for the full control effect.

Sequence of Estrogen receptor (Homo sapiens) (P03372 whole entry, looked up): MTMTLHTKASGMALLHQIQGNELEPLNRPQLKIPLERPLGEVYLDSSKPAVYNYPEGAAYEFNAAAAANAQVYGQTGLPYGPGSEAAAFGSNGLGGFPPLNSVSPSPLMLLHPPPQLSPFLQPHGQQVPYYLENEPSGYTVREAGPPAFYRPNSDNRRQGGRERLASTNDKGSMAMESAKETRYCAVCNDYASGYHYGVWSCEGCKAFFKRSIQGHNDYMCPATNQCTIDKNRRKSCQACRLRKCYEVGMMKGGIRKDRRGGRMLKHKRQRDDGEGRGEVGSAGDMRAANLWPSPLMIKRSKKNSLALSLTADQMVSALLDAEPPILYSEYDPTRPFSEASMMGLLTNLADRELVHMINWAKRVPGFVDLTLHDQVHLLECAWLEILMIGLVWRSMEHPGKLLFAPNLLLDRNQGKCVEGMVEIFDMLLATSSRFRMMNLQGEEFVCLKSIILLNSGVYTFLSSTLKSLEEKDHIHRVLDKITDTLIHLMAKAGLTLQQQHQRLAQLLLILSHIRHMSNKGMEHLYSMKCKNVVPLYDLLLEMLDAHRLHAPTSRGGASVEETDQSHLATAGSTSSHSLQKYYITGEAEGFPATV
Sequence of Thyrotropin receptor (Homo sapiens) (P16473 whole entry, looked up): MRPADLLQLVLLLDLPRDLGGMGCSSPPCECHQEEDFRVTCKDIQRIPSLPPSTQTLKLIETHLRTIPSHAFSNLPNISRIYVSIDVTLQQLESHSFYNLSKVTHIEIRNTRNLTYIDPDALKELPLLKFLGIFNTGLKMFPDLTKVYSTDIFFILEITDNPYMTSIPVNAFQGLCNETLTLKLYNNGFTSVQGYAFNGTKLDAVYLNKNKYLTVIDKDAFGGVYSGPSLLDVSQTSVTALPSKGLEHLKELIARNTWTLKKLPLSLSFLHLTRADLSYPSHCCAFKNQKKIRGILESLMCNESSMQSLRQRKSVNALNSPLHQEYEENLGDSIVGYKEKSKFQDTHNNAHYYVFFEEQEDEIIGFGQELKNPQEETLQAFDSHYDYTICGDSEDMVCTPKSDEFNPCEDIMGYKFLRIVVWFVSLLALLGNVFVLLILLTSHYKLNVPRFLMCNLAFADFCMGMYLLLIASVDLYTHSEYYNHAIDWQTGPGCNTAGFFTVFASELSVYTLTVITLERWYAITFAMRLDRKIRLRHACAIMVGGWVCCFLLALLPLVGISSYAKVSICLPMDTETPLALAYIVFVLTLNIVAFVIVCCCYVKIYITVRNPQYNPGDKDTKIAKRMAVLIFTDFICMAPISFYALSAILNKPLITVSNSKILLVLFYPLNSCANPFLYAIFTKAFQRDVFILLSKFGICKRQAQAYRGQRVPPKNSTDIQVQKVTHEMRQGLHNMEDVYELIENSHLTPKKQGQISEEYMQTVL
Sequence of Thyrotropin-releasing hormone receptor (Homo sapiens) (P34981 whole entry, looked up): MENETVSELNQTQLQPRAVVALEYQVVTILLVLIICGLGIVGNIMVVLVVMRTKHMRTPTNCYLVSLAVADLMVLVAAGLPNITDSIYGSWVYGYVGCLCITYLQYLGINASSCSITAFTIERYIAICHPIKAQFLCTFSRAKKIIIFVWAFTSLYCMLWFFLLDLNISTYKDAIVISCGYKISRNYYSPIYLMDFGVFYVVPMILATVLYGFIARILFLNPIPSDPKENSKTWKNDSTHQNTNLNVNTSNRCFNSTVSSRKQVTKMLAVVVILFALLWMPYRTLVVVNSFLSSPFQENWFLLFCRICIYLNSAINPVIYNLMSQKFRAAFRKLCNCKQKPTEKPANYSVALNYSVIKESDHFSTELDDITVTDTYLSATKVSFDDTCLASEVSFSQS

As to `S=C(SSC(=S)N1CCCCC1)N1CCCCC1`, the Potency entry in assay [1], in assay [4], in assay [5], in [6], in assay [8] and in assay [9] was “inactive” in each case. The Potency result in assay [11] is “inactive”. The Potency in assay [2] is 0.188 µM (active); in [7] it was 531 nM (active). For the same compound, the compound was called inactive in assay [3] and in [10].

Turning to `CCS(=O)(=O)c1cccnc1S(=O)(=O)NC(=O)Nc1nc(OC)cc(OC)n1`, the Potency result in [1], in assay [2], in assay [4], in assay [5], in [6] and in assay [12] was “inactive” throughout. Further, the Potency result in assay [7], in [13], in assay [8], in assay [9], in assay [14] and in [15] was “inactive” in each case. The Potency entry in assay [16] and in assay [11] was “inactive” each time. The compound was classed as inactive in [3] and in [10].

As to `CCOP(=O)(NC(C)C)Oc1ccc(SC)c(C)c1` (configuration not stated), the Potency result in assay [1], in assay [17], in [18], in assay [5], in assay [6] and in assay [8] was “inactive” each time. For the same compound, the Potency result in assay [9], in assay [14], in assay [15], in assay [16] and in assay [11] was “inactive” in each case. In addition, the result in [3] and in assay [10] was inactive.

`Oc1ccc(C2(c3ccc(O)cc3)CCCCC2)cc1`: the Potency result in [1], in assay [8], in assay [9], in assay [14] and in [15] was “inactive” throughout. Further, the Potency is 57.9 µM (active) in assay [2], 14.5 µM (active) in assay [19] and 57.9 µM (active) in assay [16]. In addition, the outcome in assay [3] and in assay [10] was inactive.

Take `Cc1cc(C(F)(C(F)(F)F)C(F)(F)F)ccc1NC(=O)c1cccc(I)c1C(=O)NC(C)(C)CS(C)(=O)=O`: the Potency result in assay [1], in assay [19], in [4], in assay [5], in assay [7] and in [13] was “inactive” throughout. The Potency entry in [8], in [9], in assay [14], in assay [15], in [16] and in assay [11] was “inactive” throughout. For the same compound, the Potency in assay [2] was 19.4 µM (active). The call in assay [3] and in [10] was inactive.

`CCCCCCCCCCCCCCCC[n+]1ccccc1`: the Potency is 25.5 µM (active) [middle of 4 runs] in [1]; 29.8 µM (active) [middle of 4 runs] in assay [18]; 71.7 µM (active) and 61.1 µM (active) and 60.3 µM (active) in assay [5]; 50.8 µM (active) and 61.1 µM (active) and 60.3 µM (active) in assay [7]; 50.8 µM (active) and 54.5 µM (active) in [13]; 43.6 µM (active) [middle of 4 runs] in assay [8]. Also, the Potency in assay [9] was 54.2 µM (active) [middle of 4 runs]; in assay [15], 36.3 µM (active) and inactive; in [16], 30.6 µM (active) [middle of 4 runs]. Besides, the Potency result in assay [19], in assay [6] and in assay [11] was “inactive” in each case.

In the case of `C[C@]12CC[C@H]3[C@@H](CCC4=CC(=O)CC[C@@]43C)[C@@H]1CC[C@@H]2O`, the Potency entry in assay [1], in assay [18], in [19], in assay [4], in assay [5] and in assay [8] was “inactive” throughout. For the same compound, the Potency entry in assay [9], in assay [16] and in assay [11] was “inactive” throughout. Further, the outcome in [10] was inactive.

Take `CCN(CC)c1c([N+](=O)[O-])cc(C(F)(F)F)c(N)c1[N+](=O)[O-]`: the Potency entry in assay [1], in assay [17], in assay [18], in assay [19], in assay [6] and in [8] was “inactive” in each case. Also, the Potency result in assay [9], in assay [14], in [15] and in [16] was “inactive” in each case. In addition, the call in assay [3] and in assay [10] was inactive.

Regarding `CC(C)(C)c1cc([N+](=O)[O-])cc(C(C)(C)C)c1O`, the Potency in [1] was 8.63 µM (active); in [5], 8.63 µM (active); in assay [12] it was 30.6 µM (active); in [16] it was 5.45 µM (active). Moreover, the Potency result in assay [18], in assay [19], in assay [4], in assay [6], in [9] and in assay [14] was “inactive” each time. Further, the Potency result in assay [15] and in [11] was “inactive” in each case. Also, the compound was classed as inactive in assay [3].
